# From PubChem BioAssay AID1457 (National Center for Advancing Translational Sciences (NCATS), 2008)
# The campaign covered roughly 210,000 compounds. About 730 (0.35%) were called active. Not shown: some 1% with an inconclusive outcome. What follows is part of a selection rich in actives, with near analogues and random picks from the rest. A number with no mark means an inactive call. Calls come from the whole dose curve; as a rule, active = well fitted inhibition curve with a large enough effect; inconclusive = small, poorly fitted or top-dose-only effect; inactive = no such curve, though single readings can be large or run the other way.
# Assay: qHTS Assay for Identifying the Cell-Membrane Permeable IMPase Inhibitors: Potentiation with Lithium;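 note: IP1 builds up when IMPase is blocked and the TR-FRET signal falls; nearly all actives have a fitted effect of over 50% in size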;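 for activity, negative = IMPase inhibition: plate controls were basal vehicle for no effect and high inhibitor control for full effect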
# Conditions: CHO-M1 cells, IP1 TR-FRET (IP-One), carbachol + lithium; series mostly up to 59.4 µM; activity, negative = IMPase inhibition: at the top concentration
# Summary of the method: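 Concentration–response in CHO-M1 cells, lithium-potentiated; 30 min at 37C. IP1 detected by competitive TR-FRET after 10 min lysis at RT. Hill-fitted AC50.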
# Potency is the fitted concentration of half-maximal effect.
Compound,"activity, negative = IMPase inhibition",Potency
N#C/C(=C(/O)COc1cccc2ccccc12)c1nc2ccccc2[nH]1,1.85%,
CC(=O)c1sc(N/N=C\c2ccc(C)cc2)nc1C,5.69%,
C=CC1=C2C=C(C3CC3)N(CC(C)C)C=C2C(=O)C(C)(OC(=O)c2ccco2)C1=O (stereo not drawn),7.37%,
COCCN1C(=O)N[C@@H](CCc2ccccc2)[C@H](C(C)=O)[C@H]1C,-3.57%,
O=C1OCCN1C(=O)[C@H]1[C@H](c2ccccc2)C(c2ccc(F)cc2)=NN1c1ccccc1,-13.4%,
CCCCCCCC[C@@H](O)/C=C/C=C/C=C\[C@@H](O)CCCC(=O)O,6.73%,
Cc1ccccc1-c1ccc(C(=O)O)s1,-28.1%,
CCN(CC)C(=O)c1sc2nc(-c3ccccc3)ccc2c1N,,10 µM (active)
CCOC(=O)c1c(C)[nH]c2c1-c1ccccc1C(=O)C2=O,12.6%,
O=C1OCCN1C(=O)[C@H]1[C@H](c2ccc(Cl)cc2)C(c2cccc(Cl)c2)=NN1c1ccc(Br)cc1,-6.47%,
Cc1sc2ncnc(Sc3nc4ccccc4s3)c2c1C,,14.1 µM (active)
COC(=O)C1=C(C(=O)OC)[C@@H]2N(Cc3ccccc3)c3ccccc3[C@@]23C[C@@H](C(=O)OC)N(S(=O)(=O)c2ccc(C(F)(F)F)cc2)C3=N1,9.75%,
COc1ccc(OC)c(-n2c(=S)[nH]c3cc(C(=O)N4CCCCC4)ccc3c2=O)c1,9.2%,
CC1=C(/C=C/C(C)=C/C=C/C(C)=C/C=C/C=C(C)/C=C/C=C(C)/C=C/C(=O)[C@]2(C)C[C@@H](O)CC2(C)C)C(C)(C)C[C@H](O)C1,-2.06%,
O=C(NCc1cccs1)c1cc(-c2ccccn2)nc2ccc(Br)cc12,,6.31 µM (active)
COc1ccc(-c2nc3c(c4c2C[C@H](c2ccccc2)OC4)CN(C(=O)C2CC2)CC3)c(C)c1,2.22%,
COC(C)C(C(=O)OCC1=CCN2CC[C@H](O)[C@@H]12)C(C)C (stereo partly drawn),29.6%,
CC[C@@]12C=C(/C=C/c3ccccc3)[C@](CC)(C1)[C@H](c1ccccc1)CC2=O,10.1%,
O=C(COC(=O)c1cccc(Br)c1)Nc1cccc2c1C(=O)c1ccccc1C2=O,,11.2 µM (active)
CC(=O)Oc1ccc(NC(=O)CCC2CCCCC2)c(C(=O)O)c1,6.82%,
CC1(C)O[C@@H]2C[C@@H]3[C@H]4C[C@@H](F)C5=CC(=O)C=C[C@]5(C)[C@@]4(F)[C@@H](O)C[C@]3(C)[C@]2(C(=O)CO)O1,0.557%,
Cc1cc(C)n(-c2nc(SCC(=O)N3CCCC3)c3c4c(sc3n2)CCCC4)n1,16.9%,

Compound,"activity, negative = IMPase inhibition",Potency
CC(N)(C(=O)O)c1ccc(-c2nn[nH]n2)cc1 (stereo not drawn),-8.09%,
NCCC(=O)c1ccccc1N,-1.61%,
C=CCN1C=C2C(=O)C(C)(OC(=O)CCc3ccccc3)C(=O)C=C2C=C1c1ccc(C#N)cc1 (stereo not drawn),-2.86%,
CC(C)C1=CC2=CC[C@H]3[C@](C)(C(=O)O)CCC[C@]3(C)C2CC1 (stereo partly drawn),16%,
O=C(NCc1ccccn1)c1cc(Br)ccc1Cl,5.27%,
COCc1cc(C)nc(Nc2cc(C)ccc2C)c1C#N,2.06% [at 38.3 µM],
N#C/C(=C(/O)COC(=O)COc1ccc(Cl)cc1)c1nc2ccccc2[nH]1,5.54%,
COC(=O)C1=C(C(=O)OC)[C@@H]2N(C)c3ccccc3[C@@]23C[C@@H](C(=O)OC)N(C(=O)c2ccco2)C3=N1,,inactive
COCc1cc(C)nc(SCC(=O)Nc2cccc(C)c2)c1C#N,,22.4 µM (active)
C=CCC(C)(O)c1ccco1 (stereo not drawn),12.8%,
NC(=O)c1sc(-c2ccsc2)cc1N,-15.1%,
COC(=O)CCCC1=CC2=CC(=O)C(C)(OC(=O)c3cccs3)C(=O)C2=CN1c1cccc(C#N)c1 (stereo not drawn),-6.28%,
COC(=O)N1C(/C=C/C=C/c2ccc(OC)cc2)=Cc2ccccc2C1CC(C)=O (stereo not drawn),5.89%,
N#Cc1cccc(CS(=O)(=O)c2nnnn2-c2cc(C(F)(F)F)cc(C(F)(F)F)c2)c1,20.7%,
C=C/C1=C/Cc2ccccc2[C@H](C[N+](=O)[O-])C(C(=O)OC)(C(=O)OC)C1,17.6%,
O=C1C=C(c2ccccc2)CCC1,12.3%,
COc1ccc(CC(N)C(=O)NC2C(O)[C@H](n3cnc4c(N(C)C)ncnc43)O[C@@H]2CO)cc1 (stereo partly drawn),0.536%,
Cc1cc2oc(=O)cc(-c3ccccc3)c2c(C)c1/C=C/c1ccc(F)cc1,-7.25%,
CC(=O)c1sc(NC(=O)c2ccc(C)cc2)nc1C,,12.6 µM (active)
NNc1nnc(NN)c2ccccc12,11.6%,
CCOC(=O)C1=NO[C@@]2(C=C(Br)C(=O)[C@H]3O[C@H]32)C1,15.8%,
